Results reported in ChEMBL document CHEMBL1961873, “Compounds: GSK PKIS; Assays: Nanosyn kinase panel” (2012).

Experiments:
[1] = target: Sphingosine kinase 1 (Homo sapiens) (UniProt Q9NYA1); settings: at 1 µM;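 also: mean SPHK1 inhibition value reported from the GSK PKIS kinase panel screen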
[2] = target: T1, Sphingosine kinase 2 (Homo sapiens) (UniProt Q9NRA0); settings: at 0.1 µM
T1 sequence (whole entry): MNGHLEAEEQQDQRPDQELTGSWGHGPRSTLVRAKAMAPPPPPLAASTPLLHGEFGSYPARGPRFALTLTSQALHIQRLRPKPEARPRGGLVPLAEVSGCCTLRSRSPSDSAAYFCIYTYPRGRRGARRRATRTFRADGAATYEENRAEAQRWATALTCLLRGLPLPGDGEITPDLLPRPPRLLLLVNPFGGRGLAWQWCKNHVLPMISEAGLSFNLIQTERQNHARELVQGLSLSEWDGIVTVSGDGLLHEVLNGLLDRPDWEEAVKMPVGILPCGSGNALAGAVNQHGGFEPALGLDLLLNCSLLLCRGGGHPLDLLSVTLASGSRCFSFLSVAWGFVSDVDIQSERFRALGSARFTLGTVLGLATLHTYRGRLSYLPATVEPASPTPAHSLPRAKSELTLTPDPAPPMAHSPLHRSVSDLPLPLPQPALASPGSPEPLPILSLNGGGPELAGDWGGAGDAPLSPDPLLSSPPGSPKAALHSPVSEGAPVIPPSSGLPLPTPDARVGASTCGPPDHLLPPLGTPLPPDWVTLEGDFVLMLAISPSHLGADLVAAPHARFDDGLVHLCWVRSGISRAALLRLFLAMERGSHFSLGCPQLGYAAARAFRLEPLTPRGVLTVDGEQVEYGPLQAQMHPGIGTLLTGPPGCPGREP

[3] = target: T1, Sphingosine kinase 2 (Homo sapiens); settings: at 1 µM
[4] = target: Casein kinase II subunit alpha (Homo sapiens) (UniProt P68400); settings: at 0.1 µM
[5] = target: Casein kinase II subunit alpha (Homo sapiens) (UniProt P68400); settings: at 1 µM
[6] = target: T2, Inhibitor of nuclear factor kappa-B kinase subunit alpha (Homo sapiens) (UniProt O15111); settings: at 0.1 µM
T2 sequence (whole entry): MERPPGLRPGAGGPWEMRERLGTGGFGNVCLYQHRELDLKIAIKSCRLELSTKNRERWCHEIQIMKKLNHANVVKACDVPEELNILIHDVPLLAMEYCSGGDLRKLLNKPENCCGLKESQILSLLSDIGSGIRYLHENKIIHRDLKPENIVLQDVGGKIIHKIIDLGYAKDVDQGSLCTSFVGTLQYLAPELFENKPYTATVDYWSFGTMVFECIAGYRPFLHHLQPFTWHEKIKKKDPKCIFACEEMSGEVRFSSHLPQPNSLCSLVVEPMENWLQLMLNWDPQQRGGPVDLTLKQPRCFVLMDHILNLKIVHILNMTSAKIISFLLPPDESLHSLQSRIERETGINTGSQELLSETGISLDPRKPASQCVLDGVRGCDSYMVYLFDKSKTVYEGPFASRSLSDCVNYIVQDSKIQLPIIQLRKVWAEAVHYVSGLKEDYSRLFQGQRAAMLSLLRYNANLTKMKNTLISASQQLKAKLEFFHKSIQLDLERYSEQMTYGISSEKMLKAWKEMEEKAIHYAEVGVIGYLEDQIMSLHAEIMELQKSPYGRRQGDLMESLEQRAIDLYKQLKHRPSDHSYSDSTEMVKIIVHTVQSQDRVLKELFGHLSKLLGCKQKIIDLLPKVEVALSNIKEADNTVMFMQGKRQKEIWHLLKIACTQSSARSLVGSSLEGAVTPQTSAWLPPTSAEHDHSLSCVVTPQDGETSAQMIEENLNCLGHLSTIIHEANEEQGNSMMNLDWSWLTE

[7] = target: T2, Inhibitor of nuclear factor kappa-B kinase subunit alpha (Homo sapiens); settings: at 1 µM
[8] = target: T3, Inhibitor of nuclear factor kappa-B kinase subunit beta (Homo sapiens) (UniProt O14920); settings: at 0.1 µM
T3 sequence (whole entry): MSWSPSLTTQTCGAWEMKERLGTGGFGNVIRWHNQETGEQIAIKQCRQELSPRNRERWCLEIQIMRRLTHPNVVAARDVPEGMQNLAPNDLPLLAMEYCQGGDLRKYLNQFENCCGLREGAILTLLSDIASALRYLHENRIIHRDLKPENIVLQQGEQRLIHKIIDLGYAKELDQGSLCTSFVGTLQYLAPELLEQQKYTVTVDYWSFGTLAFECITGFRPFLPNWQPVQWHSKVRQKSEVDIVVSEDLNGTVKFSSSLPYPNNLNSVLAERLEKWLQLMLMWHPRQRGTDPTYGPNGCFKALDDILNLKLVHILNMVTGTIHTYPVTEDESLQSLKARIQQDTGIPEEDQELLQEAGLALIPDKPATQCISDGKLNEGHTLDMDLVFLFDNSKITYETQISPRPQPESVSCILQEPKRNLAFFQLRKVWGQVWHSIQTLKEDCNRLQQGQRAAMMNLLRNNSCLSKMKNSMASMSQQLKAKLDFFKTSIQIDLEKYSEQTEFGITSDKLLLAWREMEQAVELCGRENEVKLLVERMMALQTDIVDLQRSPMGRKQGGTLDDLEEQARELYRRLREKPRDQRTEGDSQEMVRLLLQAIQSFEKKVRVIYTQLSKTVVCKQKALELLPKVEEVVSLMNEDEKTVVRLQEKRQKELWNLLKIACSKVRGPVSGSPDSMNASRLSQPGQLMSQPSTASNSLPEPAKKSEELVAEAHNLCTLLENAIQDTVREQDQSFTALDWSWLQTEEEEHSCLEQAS

[9] = target: T3, Inhibitor of nuclear factor kappa-B kinase subunit beta (Homo sapiens); settings: at 1 µM
[10] = target: T4, Inhibitor of nuclear factor kappa-B kinase subunit epsilon (Homo sapiens) (UniProt Q14164); settings: at 0.1 µM
T4 sequence (whole entry): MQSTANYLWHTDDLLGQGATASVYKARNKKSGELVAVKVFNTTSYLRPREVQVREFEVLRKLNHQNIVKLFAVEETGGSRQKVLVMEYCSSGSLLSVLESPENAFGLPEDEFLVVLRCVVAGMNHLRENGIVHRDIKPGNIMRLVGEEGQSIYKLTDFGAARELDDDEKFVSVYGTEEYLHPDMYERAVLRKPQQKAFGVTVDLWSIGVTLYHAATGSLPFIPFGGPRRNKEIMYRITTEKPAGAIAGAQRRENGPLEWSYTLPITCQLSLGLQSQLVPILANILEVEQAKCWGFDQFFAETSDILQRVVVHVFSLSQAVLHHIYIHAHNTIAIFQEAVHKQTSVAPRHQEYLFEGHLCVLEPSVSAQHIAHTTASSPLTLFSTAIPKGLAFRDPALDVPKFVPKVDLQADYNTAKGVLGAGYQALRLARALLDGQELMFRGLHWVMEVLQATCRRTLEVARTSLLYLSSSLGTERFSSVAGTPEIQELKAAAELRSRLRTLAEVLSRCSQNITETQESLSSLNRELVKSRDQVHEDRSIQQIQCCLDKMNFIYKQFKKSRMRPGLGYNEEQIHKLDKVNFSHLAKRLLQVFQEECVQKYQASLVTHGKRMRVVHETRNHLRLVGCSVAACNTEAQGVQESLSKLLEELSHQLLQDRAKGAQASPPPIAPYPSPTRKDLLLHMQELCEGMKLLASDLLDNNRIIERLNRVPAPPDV

[11] = target: T4, Inhibitor of nuclear factor kappa-B kinase subunit epsilon (Homo sapiens); settings: at 1 µM
[12] = target: T5, Serine/threonine-protein kinase Nek1 (Homo sapiens) (UniProt Q96PY6); settings: at 0.1 µM
T5 sequence (whole entry): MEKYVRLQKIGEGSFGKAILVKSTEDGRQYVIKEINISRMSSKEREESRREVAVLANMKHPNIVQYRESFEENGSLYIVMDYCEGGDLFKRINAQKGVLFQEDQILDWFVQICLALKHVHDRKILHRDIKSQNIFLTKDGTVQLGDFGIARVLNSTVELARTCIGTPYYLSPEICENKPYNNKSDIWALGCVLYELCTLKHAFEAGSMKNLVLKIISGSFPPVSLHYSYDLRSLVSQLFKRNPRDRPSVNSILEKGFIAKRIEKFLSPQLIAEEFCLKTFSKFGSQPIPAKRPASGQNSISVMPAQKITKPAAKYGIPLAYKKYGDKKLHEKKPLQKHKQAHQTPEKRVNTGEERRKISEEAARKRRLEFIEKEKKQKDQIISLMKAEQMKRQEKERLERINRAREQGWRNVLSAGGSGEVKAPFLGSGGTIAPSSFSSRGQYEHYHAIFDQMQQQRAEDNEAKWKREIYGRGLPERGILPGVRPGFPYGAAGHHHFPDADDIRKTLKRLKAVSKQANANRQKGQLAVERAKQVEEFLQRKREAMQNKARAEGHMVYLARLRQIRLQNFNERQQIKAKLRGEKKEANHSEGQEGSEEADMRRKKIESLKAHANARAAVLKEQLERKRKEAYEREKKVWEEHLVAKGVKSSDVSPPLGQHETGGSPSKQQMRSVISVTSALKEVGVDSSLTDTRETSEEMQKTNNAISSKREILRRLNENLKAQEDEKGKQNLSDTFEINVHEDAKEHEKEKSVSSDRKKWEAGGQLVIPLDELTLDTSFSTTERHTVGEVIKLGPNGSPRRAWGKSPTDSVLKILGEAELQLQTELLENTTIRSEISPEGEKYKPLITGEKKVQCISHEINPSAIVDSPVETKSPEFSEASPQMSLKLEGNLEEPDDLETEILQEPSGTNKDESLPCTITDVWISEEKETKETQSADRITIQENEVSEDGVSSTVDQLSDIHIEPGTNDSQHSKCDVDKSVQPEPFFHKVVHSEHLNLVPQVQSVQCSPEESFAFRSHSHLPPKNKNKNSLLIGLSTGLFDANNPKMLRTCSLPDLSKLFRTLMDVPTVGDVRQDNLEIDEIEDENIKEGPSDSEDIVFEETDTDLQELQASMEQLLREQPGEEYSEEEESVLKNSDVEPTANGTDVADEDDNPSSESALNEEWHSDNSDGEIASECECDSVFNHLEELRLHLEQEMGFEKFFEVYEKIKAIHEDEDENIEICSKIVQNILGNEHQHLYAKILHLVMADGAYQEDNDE

[13] = target: T5, Serine/threonine-protein kinase Nek1 (Homo sapiens); settings: at 1 µM
[14] = target: T6, Serine/threonine-protein kinase Nek2 (Homo sapiens) (UniProt P51955); settings: at 0.1 µM
T6 sequence (whole entry): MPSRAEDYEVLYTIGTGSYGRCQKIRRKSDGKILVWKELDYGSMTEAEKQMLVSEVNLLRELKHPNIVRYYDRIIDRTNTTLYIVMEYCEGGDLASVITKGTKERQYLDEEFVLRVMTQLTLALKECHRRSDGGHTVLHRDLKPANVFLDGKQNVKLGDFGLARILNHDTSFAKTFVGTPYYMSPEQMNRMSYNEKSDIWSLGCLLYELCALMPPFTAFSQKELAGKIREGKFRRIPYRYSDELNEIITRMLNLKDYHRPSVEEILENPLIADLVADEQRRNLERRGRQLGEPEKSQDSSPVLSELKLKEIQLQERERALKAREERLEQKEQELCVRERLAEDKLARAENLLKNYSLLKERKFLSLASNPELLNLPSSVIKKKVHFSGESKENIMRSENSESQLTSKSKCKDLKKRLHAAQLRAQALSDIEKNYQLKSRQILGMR

[15] = target: T6, Serine/threonine-protein kinase Nek2 (Homo sapiens); settings: at 1 µM
[16] = target: Serine/threonine-protein kinase Nek6 (Homo sapiens) (UniProt Q9HC98); settings: at 0.1 µM
[17] = target: Serine/threonine-protein kinase Nek6 (Homo sapiens) (UniProt Q9HC98); settings: at 1 µM
[18] = target: Serine/threonine-protein kinase Nek7 (Homo sapiens) (UniProt Q8TDX7); settings: at 0.1 µM
[19] = target: Serine/threonine-protein kinase Nek7 (Homo sapiens) (UniProt Q8TDX7); settings: at 1 µM
[20] = target: T7, Serine/threonine-protein kinase Nek9 (Homo sapiens) (UniProt Q8TD19); settings: at 0.1 µM;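 also: reported value is the mean percent inhibition of NEK9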
T7 sequence (whole entry): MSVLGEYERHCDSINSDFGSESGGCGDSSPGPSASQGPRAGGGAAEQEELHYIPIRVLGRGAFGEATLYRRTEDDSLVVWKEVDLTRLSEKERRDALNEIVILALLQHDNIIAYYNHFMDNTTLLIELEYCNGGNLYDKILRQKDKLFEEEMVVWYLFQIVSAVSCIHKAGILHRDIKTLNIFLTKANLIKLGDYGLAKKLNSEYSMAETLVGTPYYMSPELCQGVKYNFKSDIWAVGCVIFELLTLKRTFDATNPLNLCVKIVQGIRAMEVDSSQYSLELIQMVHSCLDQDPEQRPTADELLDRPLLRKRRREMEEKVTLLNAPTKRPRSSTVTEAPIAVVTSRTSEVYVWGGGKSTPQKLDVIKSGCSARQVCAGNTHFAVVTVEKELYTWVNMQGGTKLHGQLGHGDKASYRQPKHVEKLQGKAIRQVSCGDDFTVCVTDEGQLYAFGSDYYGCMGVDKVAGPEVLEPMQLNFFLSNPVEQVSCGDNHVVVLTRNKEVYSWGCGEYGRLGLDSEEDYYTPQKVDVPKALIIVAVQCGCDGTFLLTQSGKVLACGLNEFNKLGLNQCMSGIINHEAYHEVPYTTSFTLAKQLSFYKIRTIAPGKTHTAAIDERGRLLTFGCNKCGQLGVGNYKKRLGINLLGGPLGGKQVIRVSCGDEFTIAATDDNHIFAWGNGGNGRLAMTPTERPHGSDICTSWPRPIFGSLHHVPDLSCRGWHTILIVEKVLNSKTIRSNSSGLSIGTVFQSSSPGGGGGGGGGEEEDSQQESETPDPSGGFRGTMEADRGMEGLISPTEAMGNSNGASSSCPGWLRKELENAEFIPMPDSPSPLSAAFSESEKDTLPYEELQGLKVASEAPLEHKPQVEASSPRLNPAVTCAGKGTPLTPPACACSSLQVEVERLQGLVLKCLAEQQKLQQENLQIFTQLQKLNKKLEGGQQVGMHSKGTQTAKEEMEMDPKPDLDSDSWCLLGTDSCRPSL

Chain of Casein kinase II subunit alpha (Homo sapiens) (P68400 whole entry, looked up): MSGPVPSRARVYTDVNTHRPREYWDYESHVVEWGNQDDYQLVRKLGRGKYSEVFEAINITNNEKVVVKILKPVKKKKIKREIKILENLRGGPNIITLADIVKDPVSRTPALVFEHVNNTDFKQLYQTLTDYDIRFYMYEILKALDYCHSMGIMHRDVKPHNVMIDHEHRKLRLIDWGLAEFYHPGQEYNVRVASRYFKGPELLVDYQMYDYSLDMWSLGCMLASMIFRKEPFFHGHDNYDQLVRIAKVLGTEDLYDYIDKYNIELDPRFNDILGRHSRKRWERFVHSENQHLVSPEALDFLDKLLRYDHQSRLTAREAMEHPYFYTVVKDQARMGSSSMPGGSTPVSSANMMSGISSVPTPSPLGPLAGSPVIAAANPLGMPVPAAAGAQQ
Chain of Serine/threonine-protein kinase Nek7 (Homo sapiens) (Q8TDX7 whole entry, looked up): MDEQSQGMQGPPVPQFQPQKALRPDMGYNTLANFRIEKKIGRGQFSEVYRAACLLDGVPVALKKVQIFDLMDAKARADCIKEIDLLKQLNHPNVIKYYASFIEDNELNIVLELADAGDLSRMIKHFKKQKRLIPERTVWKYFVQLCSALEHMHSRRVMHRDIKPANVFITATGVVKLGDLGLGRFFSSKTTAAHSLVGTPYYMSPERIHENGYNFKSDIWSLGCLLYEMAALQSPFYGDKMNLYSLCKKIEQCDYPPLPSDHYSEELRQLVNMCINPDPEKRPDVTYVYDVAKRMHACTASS
Chain of Serine/threonine-protein kinase Nek6 (Homo sapiens) (Q9HC98 whole entry): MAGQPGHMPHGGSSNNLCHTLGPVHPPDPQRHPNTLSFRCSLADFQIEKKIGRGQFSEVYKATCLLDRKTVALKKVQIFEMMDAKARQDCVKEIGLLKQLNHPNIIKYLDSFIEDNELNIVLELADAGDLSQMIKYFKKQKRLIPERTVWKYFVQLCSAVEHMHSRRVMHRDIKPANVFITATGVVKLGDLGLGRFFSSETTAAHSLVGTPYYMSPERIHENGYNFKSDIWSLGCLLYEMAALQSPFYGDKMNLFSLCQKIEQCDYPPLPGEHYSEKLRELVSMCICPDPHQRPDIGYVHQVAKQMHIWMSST
Chain of Sphingosine kinase 1 (Homo sapiens) (Q9NYA1 whole entry): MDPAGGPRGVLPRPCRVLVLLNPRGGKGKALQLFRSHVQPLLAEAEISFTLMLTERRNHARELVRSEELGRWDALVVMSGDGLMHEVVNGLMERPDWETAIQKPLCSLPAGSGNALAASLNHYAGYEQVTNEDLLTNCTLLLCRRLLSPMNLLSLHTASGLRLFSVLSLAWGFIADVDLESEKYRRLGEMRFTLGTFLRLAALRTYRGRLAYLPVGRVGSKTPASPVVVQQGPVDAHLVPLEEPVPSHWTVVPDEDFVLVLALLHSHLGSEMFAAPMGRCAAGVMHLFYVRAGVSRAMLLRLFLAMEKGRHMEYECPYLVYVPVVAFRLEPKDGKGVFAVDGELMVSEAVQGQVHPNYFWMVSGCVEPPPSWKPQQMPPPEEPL

SMILES	inhibition [1]	inhibition [2]	inhibition [3]	inhibition [4]	inhibition [5]	inhibition [6]	inhibition [7]	inhibition [8]	inhibition [9]	inhibition [10]	inhibition [11]	inhibition [12]	inhibition [13]	inhibition [14]	inhibition [15]	inhibition [16]	inhibition [17]	inhibition [18]	inhibition [19]	inhibition [20]
Cc1ccc(C(=O)NC2CCCCC2)cc1-c1ccc(C(=O)NCC2CC2)cc1	-0.86%	-0.91%	-1.61%	0.66%	-5.06%	-3.35%	-8.02%	3.29%	-2.31%	1.75%	0.57%	1.91%	1.48%	3.04%	3.36%	3.51%	-2.96%	4.39%	3.76%	-0.48%
CNC(=O)c1cncc(/C=C/c2c(Cl)cccc2Cl)c1	-1.49%	0.89%	-2.09%	16.9%	14.9%	1.91%	0.72%	7.67%	11.4%	5.94%	6.17%	2.78%	1.83%	4.53%	3.38%	1.11%	4.76%	4.23%	9.84%	5.43%
